Measured values taken from the supplement of paper PMC10849652.
About 7,900 targets were measured; listed, in parts, are those with a hit and a random draw of the rest. About 0.6% of all pairs of compound and target were hits.

Tests used:
Test in all cases: log2 fold change, soluble protein after heating vs DMSO (PISA); higher = thermal stabilisation; K562 cells, 10 uM, 30 min; active = over 0.2 and 3.5 SD of the protein, either way, in both replicates (recomputed)
[1] = compound: CC1=C(C=C(C=C1)NC(=O)C2=CC(=CC=C2)C(C)(C)C#N)NC3=CC4=C(C=C3)N=CN(C4=O)C
Method in brief: (§1)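 K562 cells (2×10^6 cells/mL) were treated with 10 μM compound for 30 min, and aliquots were heated for 3 min over 48°C-58°C. Pooled aliquots were extracted in PBS with 0.5% NP-40 at 4°C, and the supernatant after 21,000xg for 90 min was measured by TMTpro 16plex LC-MS/MS with channel sums equalised. Reported thermal stability, relative to control samples and from duplicates, is a log2 fold change.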

[2] = compound: CC1=C(C=C(C=C1)NC(=O)C2=CC(=CC=C2)N(C)C)NC(=O)C3=CC=C(C=C3)O
Method in brief: as §1

[3] = compound: CC1=CC=C(C=C1)SC2=C3C=C(SC3=CN=C2)C(=O)N
Method in brief: as §1

[4] = compound: CC1=NC(=CC=C1)C2=C(N=C(N2)C(C)(C)C)C3=CC4=NC=CN=C4C=C3
Method in brief: as §1

[5] = compound: CCCCN(Cc1ccc(C(=O)NO)cc1)C(=O)Nc1ccccc1 [Nexturastat A]
Method in brief: as §1

[6] = compound: CCCS(=O)(=O)Nc1ccc(F)c(C(=O)c2c[nH]c3ncc(-c4ccc(Cl)cc4)cc23)c1F [vemurafenib]
Method in brief: as §1

[7] = compound: CCCS(=O)(=O)Nc1ccc(F)c(C(=O)c2c[nH]c3ncc(Cl)cc23)c1F
Method in brief: as §1

[8] = compound: CCCc1cc(C)[nH]c(=O)c1CNC(=O)c1cc(-c2ccnc(N3CCN(C)CC3)c2)cc2c1cnn2C(C)C
Method in brief: as §1

[9] = compound: CCN(CC)Cc1ccc2cc(COC(=O)Nc3ccc(C(=O)NO)cc3)ccc2c1 [givinostat]
Method in brief: as §1

[10] = compound: CCN(CCCOc1ccc2c(Nc3cc(CC(=O)Nc4cccc(F)c4)[nH]n3)ncnc2c1)CCOP(=O)(O)O [barasertib]
Method in brief: as §1

Measured: log2 fold change

CMTR1 (UniProt Q8N1G2)
inactive: [1] -0.012 | [2] -0.003 | [3] -0.021 | [4] 0.083 | [5] -0.069 | [6] 0.03 | [7] 0.005 | [8] -0.004 | [9] -0.062 | [10] 0.054

CDK19 (UniProt Q9BWU1)
inactive: [1] -0.032 | [2] 0.212 | [3] 0.246 | [5] -0.039 | [6] 0.057 | [7] -0.026 | [8] -0.109 | [9] -0.133

C22orf39 (UniProt Q6P5X5)
Sequence of UniProt Q6P5X5 (Q6P5X5 whole entry, looked up): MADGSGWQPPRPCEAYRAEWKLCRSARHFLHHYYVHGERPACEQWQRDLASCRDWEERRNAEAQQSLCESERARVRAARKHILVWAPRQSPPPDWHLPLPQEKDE
inactive: [1] -0.033 | [2] 0.059 | [3] -0.058 | [4] -0.008 | [5] -0.024 | [7] 0.205 | [8] 0.017 | [9] 0.044 | [10] -0.042

COPS3 isoform 2 (UniProt Q9UNS2)
inactive: [1] -0.154 | [2] 0.03 | [3] 0.066 | [4] -0.128 | [5] -0.113 | [6] -0.303 | [7] -0.14 | [8] -0.162 | [10] 0.065

COX7B (UniProt P24311)
Sequence of UniProt P24311 (P24311 whole entry, looked up): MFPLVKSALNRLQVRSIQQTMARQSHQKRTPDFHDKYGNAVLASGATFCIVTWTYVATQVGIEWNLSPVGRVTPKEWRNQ
inactive: [1] 0.048 | [3] 0.045 | [4] 0.094 | [5] -0.056 | [6] -0.148 | [7] 0.136 | [8] -0.188 | [9] -0.013 | [10] -0.025

CPT1A (UniProt P50416)
inactive: [1] 0.069 | [2] -0.077 | [3] -0.054 | [4] -0.114 | [5] 0.083 | [6] 0.11 | [7] 0.022 | [8] 0.09 | [9] 0.048 | [10] 0.01

CLCN7 (UniProt P51798)
inactive: [1] 0.027 | [2] -0.026 | [3] 0.029 | [4] 0.006 | [5] -0.07 | [6] 0.001 | [7] 0.038 | [8] -0.068 | [9] -0.007 | [10] -0.015

C19orf54 (UniProt Q5BKX5)
inactive: [1] 0.096 | [2] -0.053 | [3] 0.127 | [4] -0.104 | [5] -0.025 | [6] -0.118 | [7] 0.077 | [9] 0.044

CHST10 (UniProt O43529)
inactive: [1] 0.067 | [2] -0.096 | [3] -0.092 | [4] -0.052 | [5] 0.05 | [7] -0.015 | [8] -0.097 | [9] 0.069 | [10] -0.025

COX15 (UniProt Q7KZN9)
inactive: [1] 0.05 | [2] 0.024 | [3] 0.001 | [4] 0.003 | [5] -0.113 | [6] 0.005 | [7] 0.015 | [8] -0.077 | [9] -0.008 | [10] 0.009

COG2 (UniProt Q14746)
inactive: [1] -0.064 | [2] 0 | [4] 0.096 | [5] 0.432 | [8] -0.59 | [9] 0.048

CRYM-AS1 (UniProt A6NIL9)
inactive: [1] 0.239 | [2] -0.066 | [4] -0.224 | [5] 0.332 | [6] 0.161 | [8] -0.049 | [9] 0.189 | [10] -0.036

CASP10 isoform 4 (UniProt Q92851)
inactive: [1] 0.015 | [2] 0.026 | [3] 0.085 | [4] 0 | [5] 0.125 | [6] -0.015 | [7] 0.014 | [8] 0.034 | [10] 0.121

COX17 (UniProt Q14061)
Sequence of UniProt Q14061 (Q14061 whole entry, looked up): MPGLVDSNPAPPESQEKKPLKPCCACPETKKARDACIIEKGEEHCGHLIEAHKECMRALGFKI
inactive: [1] -0.015 | [2] -0.358 | [4] 0.024 | [5] 0 | [6] 0.029 | [8] 0.025 | [9] 0.029

CCNT2 (UniProt O60583)
inactive: [1] 0.092 | [2] 0.042 | [3] -0.057 | [5] 0.348 | [7] -0.031 | [8] 0.211

CHEK1 (UniProt O14757)
inactive: [1] -0.023 | [2] -0.013 | [3] 0.05 | [4] 0.037 | [5] -0.048 | [6] 0.017 | [7] 0 | [8] -0.022 | [9] 0.029 | [10] 0.033

CBS (UniProt P35520)
Sequence of UniProt P35520 (P35520 whole entry, looked up): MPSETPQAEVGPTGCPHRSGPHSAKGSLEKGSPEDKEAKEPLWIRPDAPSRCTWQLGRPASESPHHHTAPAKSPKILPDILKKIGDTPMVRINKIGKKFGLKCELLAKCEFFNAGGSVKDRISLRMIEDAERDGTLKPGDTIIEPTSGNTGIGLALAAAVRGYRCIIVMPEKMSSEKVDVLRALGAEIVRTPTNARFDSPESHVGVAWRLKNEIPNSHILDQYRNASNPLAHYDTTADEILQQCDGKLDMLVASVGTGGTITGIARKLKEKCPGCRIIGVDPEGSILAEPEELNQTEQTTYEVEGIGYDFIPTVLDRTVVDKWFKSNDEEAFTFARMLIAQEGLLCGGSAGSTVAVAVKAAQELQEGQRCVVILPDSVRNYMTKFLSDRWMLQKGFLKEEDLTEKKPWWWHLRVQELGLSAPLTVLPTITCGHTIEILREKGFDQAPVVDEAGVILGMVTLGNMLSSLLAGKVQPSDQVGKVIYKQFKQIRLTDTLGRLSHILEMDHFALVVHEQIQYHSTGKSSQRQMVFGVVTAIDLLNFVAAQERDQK
inactive: [1] 0.031 | [2] -0.001 | [3] 0.004 | [4] 0.019 | [5] -0.08 | [6] -0.021 | [7] -0.004 | [8] -0.016 | [9] -0.135 | [10] 0.02

CENPE (UniProt Q02224)
Sequence of UniProt Q02224 (Q02224 whole entry, looked up): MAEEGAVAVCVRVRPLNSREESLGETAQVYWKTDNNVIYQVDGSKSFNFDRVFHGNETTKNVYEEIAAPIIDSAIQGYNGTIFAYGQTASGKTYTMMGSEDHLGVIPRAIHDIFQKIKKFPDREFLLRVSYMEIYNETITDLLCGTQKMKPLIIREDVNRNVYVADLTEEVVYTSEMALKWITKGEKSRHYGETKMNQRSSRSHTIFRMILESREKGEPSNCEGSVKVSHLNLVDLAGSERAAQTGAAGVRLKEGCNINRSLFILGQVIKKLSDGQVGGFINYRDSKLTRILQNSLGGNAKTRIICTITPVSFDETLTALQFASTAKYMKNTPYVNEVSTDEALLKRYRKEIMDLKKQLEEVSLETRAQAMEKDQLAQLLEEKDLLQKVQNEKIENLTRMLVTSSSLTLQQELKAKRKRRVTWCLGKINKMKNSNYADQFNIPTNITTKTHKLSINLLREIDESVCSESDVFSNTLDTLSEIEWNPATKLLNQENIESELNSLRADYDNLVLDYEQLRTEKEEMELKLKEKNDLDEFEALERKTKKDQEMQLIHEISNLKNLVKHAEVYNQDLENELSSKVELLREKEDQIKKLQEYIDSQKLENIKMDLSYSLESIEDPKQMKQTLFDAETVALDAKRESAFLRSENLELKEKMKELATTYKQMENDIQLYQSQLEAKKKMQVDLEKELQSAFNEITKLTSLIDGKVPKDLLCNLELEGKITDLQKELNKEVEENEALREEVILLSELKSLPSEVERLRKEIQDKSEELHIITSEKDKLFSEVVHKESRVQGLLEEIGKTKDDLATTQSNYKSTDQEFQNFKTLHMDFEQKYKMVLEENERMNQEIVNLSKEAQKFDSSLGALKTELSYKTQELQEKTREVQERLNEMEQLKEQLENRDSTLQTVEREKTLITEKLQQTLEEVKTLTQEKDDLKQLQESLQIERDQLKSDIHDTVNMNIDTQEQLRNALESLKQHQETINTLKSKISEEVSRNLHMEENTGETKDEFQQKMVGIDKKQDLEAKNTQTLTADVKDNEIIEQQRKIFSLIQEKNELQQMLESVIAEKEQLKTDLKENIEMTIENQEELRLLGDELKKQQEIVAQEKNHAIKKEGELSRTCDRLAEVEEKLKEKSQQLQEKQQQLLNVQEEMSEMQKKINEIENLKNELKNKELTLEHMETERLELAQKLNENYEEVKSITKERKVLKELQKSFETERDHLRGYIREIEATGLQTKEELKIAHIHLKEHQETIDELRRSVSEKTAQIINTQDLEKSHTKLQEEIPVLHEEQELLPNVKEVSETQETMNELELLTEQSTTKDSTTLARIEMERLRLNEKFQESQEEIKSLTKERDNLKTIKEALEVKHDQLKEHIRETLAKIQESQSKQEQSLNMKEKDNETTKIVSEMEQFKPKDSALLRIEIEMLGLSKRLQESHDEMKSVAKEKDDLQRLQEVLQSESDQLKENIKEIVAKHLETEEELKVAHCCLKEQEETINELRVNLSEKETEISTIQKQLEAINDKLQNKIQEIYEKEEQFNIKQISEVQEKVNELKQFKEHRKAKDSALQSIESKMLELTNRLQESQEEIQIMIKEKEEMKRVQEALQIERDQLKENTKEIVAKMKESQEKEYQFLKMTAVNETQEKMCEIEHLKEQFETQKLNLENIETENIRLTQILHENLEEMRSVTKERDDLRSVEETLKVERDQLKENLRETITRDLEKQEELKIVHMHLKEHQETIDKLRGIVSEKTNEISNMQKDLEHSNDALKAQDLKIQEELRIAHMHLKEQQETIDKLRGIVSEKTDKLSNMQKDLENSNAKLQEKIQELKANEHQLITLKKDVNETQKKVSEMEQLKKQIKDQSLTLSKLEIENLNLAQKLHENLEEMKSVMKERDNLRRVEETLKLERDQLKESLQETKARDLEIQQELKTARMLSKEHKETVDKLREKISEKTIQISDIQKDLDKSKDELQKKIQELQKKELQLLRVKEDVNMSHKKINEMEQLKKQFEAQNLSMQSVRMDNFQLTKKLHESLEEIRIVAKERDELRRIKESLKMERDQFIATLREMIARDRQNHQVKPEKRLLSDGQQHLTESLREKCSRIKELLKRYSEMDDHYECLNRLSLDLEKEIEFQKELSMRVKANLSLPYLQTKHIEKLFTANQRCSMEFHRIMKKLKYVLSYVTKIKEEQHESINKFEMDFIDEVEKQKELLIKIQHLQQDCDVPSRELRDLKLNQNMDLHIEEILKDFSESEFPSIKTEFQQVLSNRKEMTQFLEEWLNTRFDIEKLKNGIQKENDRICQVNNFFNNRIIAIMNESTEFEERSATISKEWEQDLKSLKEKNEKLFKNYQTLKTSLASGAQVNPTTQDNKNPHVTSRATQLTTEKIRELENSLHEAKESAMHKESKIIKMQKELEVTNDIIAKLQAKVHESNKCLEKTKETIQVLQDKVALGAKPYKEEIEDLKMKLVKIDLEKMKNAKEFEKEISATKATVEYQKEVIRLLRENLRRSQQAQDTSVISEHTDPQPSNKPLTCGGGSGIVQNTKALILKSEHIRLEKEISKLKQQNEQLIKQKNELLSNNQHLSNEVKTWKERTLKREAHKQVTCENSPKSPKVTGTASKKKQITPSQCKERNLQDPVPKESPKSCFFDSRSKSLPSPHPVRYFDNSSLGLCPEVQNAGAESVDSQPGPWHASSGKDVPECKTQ
inactive: [1] -0.018 | [2] 0.063 | [3] 0.022 | [4] -0.096 | [6] 0.047 | [7] -0.108 | [9] 0.285 | [10] -0.1

CLPP (UniProt Q16740)
inactive: [1] -0.002 | [2] -0.004 | [3] -0.003 | [4] 0.007 | [5] 0.041 | [6] 0.015 | [7] 0.008 | [8] 0.023 | [9] 0.003 | [10] 0.001

CLN8 (UniProt Q9UBY8)
inactive: [1] -0.018 | [2] 0.081 | [3] -0.085 | [6] -0.001 | [7] -0.109 | [8] -0.132 | [9] -0.086 | [10] 0.051

CDK17 isoform 2 (UniProt Q00537)
Sequence of UniProt Q00537 (Q00537 whole entry, looked up): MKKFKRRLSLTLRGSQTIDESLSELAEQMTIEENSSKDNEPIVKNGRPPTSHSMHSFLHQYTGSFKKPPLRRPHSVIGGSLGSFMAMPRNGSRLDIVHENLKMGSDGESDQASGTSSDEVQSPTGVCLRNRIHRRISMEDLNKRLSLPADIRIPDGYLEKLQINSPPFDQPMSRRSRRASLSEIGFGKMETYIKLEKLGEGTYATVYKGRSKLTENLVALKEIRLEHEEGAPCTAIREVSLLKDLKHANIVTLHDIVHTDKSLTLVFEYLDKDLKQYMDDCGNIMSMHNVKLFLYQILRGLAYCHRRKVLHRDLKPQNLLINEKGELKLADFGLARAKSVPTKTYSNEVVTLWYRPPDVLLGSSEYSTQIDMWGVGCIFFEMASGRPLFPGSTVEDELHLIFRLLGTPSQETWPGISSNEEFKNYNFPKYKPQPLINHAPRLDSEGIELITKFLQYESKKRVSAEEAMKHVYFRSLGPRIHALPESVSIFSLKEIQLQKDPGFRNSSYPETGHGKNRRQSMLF
inactive: [1] 0.105 | [3] 0.061 | [4] -0.051 | [5] 0.172 | [6] -0.098 | [7] -0.085 | [8] 0.042 | [9] 0.003 | [10] 0.055

CEBPZOS (UniProt A8MTT3)
Sequence of UniProt A8MTT3 (A8MTT3 whole entry, looked up): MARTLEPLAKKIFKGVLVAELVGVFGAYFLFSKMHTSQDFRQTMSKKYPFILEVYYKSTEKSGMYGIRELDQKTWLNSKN
inactive: [2] -0.015 | [3] 0.027 | [4] -0.016 | [6] 0.065 | [7] 0.132 | [8] -0.069 | [9] -0.029 | [10] 0.059

CNN1 (UniProt P51911)
inactive: [1] -0.068 | [3] -0.1 | [5] -0.029 | [6] 0.056 | [7] -0.042 | [8] -0.012

CSNK1A1 isoform 3 (UniProt P48729)
Sequence of UniProt P48729 (P48729 whole entry, looked up): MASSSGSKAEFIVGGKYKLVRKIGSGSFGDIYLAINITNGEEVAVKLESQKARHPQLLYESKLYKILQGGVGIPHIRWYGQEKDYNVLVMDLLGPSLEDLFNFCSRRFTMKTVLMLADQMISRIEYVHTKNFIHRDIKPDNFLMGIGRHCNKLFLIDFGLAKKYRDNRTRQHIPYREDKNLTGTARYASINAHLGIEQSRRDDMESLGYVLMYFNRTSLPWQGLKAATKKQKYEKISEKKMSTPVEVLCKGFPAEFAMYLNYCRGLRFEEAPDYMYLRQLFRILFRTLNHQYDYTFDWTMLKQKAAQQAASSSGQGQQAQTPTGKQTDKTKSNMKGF
inactive: [3] -0.08 | [7] 0.227 | [8] -0.035 | [10] -0.089

CNOT4 isoform 9 (UniProt O95628)
Sequence of UniProt O95628 (O95628 whole entry, looked up): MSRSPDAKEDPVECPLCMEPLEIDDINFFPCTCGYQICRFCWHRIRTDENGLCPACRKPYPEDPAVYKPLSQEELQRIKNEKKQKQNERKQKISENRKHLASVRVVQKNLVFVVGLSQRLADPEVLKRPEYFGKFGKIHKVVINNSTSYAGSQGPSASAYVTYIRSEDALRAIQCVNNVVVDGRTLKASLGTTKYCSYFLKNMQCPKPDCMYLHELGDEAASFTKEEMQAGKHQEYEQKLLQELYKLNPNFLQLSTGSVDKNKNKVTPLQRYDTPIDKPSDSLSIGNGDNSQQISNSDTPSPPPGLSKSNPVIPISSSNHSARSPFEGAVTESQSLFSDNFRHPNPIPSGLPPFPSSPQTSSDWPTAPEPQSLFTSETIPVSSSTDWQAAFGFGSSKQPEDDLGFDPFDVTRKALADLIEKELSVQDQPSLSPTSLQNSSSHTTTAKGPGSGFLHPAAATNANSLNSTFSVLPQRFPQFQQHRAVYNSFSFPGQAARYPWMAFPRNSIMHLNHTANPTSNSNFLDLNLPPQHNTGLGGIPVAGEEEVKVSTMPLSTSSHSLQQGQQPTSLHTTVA
inactive: [2] -0.034 | [3] 0.003 | [4] 0.017 | [6] -0.059 | [7] 0.006 | [8] -0.171 | [9] 0.053 | [10] 0.015

CLCN5 isoform 2 (UniProt P51795)
inactive: [2] 0.052 | [4] -0.016 | [6] 0.029 | [9] 0.022

CLN3 (UniProt Q13286)
inactive: [2] 0.004 | [3] -0.025 | [4] -0.093 | [5] -0.039 | [6] 0.147 | [7] -0.119 | [8] -0.09 | [9] 0.02 | [10] -0.027

CPNE5 (UniProt Q9HCH3)
inactive: [9] -0.005

CRMP1 isoform 2 (UniProt Q14194)
inactive: [1] 0.089 | [6] -0.026 | [9] -0.19 | [10] 0.035

CCND3 (UniProt P30281)
inactive: [2] 0.046 | [3] 0.063 | [5] -0.004 | [6] -0.077 | [7] -0.028 | [8] -0.062 | [9] 0.021 | [10] 0.079

CARD9 (UniProt Q9H257)
inactive: [2] -0.15 | [4] 0.052 | [9] -0.106

CCDC187, A0A1W2PQX5
inactive: [2] -0.105 | [5] 0.003

C5orf30 (UniProt Q96GV9)
inactive: [3] -0.126 | [5] -0.186 | [7] 0.103
